Assay outcomes as filed in PubChem BioAssay.
Arbovirus inh = antivirals against arbovirus infection; arbovirus infection cell-based antiviral screen; inhibition, % at 10 µM; 200,000 compounds, 0.37% hits; AID 1251; in the data active means inhibition above about 30%
CHOP inh = blocks CHOP induction under ER stress. CHO-K1 CHOP-promoter luciferase, tunicamycin-induced, 15-18 h. 220,000 compounds, 3.8% hits. inhibition, % at 10 µM;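 active means compounds that reduced the stress-induced luciferase reporter signal by more than about 70% of percent inhibition, limit read from the data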
L major viab = reduces viability of Leishmania major promastigotes | resazurin fluorescence viability | inhibition, % at 10 µM | 200,000 compounds, 9% hits | AID 1063; in the data active means inhibition above about 50%;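 further: promastigotes grown with compound for 44 hours at 28 °C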
WT yeast gro inh = growth inhibition of WT yeast, mitochondrial fusion screen | mitochondrial fusion phenotypic screen, WT strain | inhibition, % at 10 µM | 190,000 compounds, 2.1% hits; in the data active means inhibition above about 58%; tested in S. cerevisiae
Hits are given with their value; – = inactive; · = no result given. In the library only some 12% were active in any assay of this set; here they are far more common.

SMILES	Arbovirus inh	CHOP inh	L major viab	WT yeast gro inh
O=C(Nc1ccccc1)Nc1snnc1C(=O)Nc1cccc(O)c1	48	78	–	–
CCCNS(=O)(=O)c1ccc(CCC(=O)N2CCN(c3ccc(OC)cc3)CC2)cc1	–	–	–	–
CCOC(=O)N/N=C(\CCC(=O)O)c1cccs1	·	–	·	·
COc1ccc(NC(=O)C(Cl)=C(Cl)Cl)cn1	–	–	–	–
CC(OC(=O)c1ccc(NS(=O)(=O)c2cccs2)cc1)C(=O)N(C)C1CCCCC1 (centres undefined)	–	–	–	–
Cc1noc(-c2ccc(C(F)(F)F)cc2)c1NC(=O)Nc1ccc(Cl)cc1	·	–	·	·
Cc1ccc(NC(=S)N(CCN2CCOCC2)Cc2cc3cc4c(cc3[nH]c2=O)OCO4)cc1	–	–	–	–
CCOc1ccc(C2C=C(c3ccc(C)cc3)Nc3ncnn32)cc1 (centres undefined)	32	–	–	–
COc1cc(CNCC(O)c2ccccc2)ccc1OCc1ccc(Cl)nc1 (centres undefined)	–	–	100	–
C=C(C)CNC(=S)Nc1cccc2cnccc12	–	–	–	–
c1ccc(-c2nc(NCc3cccnc3)c3oc4ccccc4c3n2)cc1	–	–	88	72
CCCCn1c(=O)c(CCC(=O)OCC(=O)NC(=O)NCCC(C)C)nc2ccccc21	–	–	–	–
COc1ccc(/C(C)=N/OC/C(O)=C(\C#N)c2nc3ccccc3[nH]2)c(OC)c1	–	95	–	–
CCN(CC)C(=O)N1c2ccccc2CC(N(CC)CC)c2ccccc21 (centres undefined)	–	85	–	–
COc1cnc(-c2ccccn2)nc1Sc1ccc(C)cc1	–	–	100	–
COc1ccc(/C=N/Nc2nnc(Cc3ccc(OC)c(OC)c3)c(=O)[nH]2)cc1	–	–	–	–
Cc1ccc(-c2ccc(C3C(C#N)=C(N)Oc4n[nH]c(C)c43)o2)cc1 (centres undefined)	–	–	101	–
C=CCn1c(CCC(O)COCCCCC)n[nH]c1=S (centres undefined)	·	–	·	·
COc1ccc(Nc2cccc(Cl)c2)c(C(=O)O)c1	–	–	51	–
O=C(NCc1ccncc1)C(=O)N/N=C/c1ccccn1	–	–	–	–
CC(=O)Nc1c(O)nc(SCC(=O)Nc2nnc(SCc3ccccc3)s2)[nH]c1=O	–	–	–	–
CCOc1ccc(C(=O)Nc2ccccc2-c2ccccc2)cc1Cl	–	80.6	–	–
CCOC(=O)c1c(NC(=S)Nc2ccccc2)sc2c1CCN(CCc1ccccc1)C2	–	–	79	–
Cc1cc(NCCCn2ccnc2)n2nc(C)c(-c3ccccc3)c2n1	–	–	–	–
O=C(/C=C/c1ccccc1)Nc1nnc(-c2ccco2)o1	–	–	65	–
SMILES	Arbovirus inh	CHOP inh	L major viab	WT yeast gro inh
COCCn1c(N)c(Sc2ccccc2[N+](=O)[O-])c(=O)[nH]c1=O	·	–	·	·
C/C(CC(=O)Nc1ccc(Cl)c(C(F)(F)F)c1)=N\NC(=O)c1ccccc1O	–	–	–	–
N#C/C(=C\c1ccc(F)cc1F)S(=O)(=O)c1ccccn1	·	–	·	·
C#CC(CC)(CC)NC(=S)Nc1cccc(C(C)=O)c1	–	–	–	–
C/C(CC(=O)Nc1ccc(Cl)c(C(F)(F)F)c1)=N\NC(N)=S	–	–	97	–
CC(C)(C)Nc1nc(NC(C)(C)C)nc(-n2ccnc2)n1	–	–	98	–
CC1(C)CC(CCNS(=O)(=O)c2ccccc2)(c2ccccc2)CCO1 (centres undefined)	–	–	100	–
CC(=O)NC(NC(=S)Nc1ccc(N=Nc2ccccc2)cc1)C(Cl)(Cl)Cl (centres undefined)	–	–	64	–
Cc1ccccc1OCC(=O)Nc1ccccc1N1CCC(C)CC1	–	–	–	65.2
N#Cc1c(N)nc2c(c1-c1ccccc1)CCCC2	–	–	–	–
O=C1CC(O)(C(F)(F)F)Oc2c1ccc1ccccc21 (centres undefined)	–	89.4	–	–
CC(C)N1CCc2c(sc(NC(=O)c3ccc(S(=O)(=O)N4CCc5ccccc54)cc3)c2C(N)=O)C1	–	–	100	–
CCCCn1c(SCC(=O)Nc2ccc3c(c2)CCC3)nc2ccccc2c1=O	–	–	68.5	–
CNC(=O)Cn1nc(-c2ccc(C)c(S(=O)(=O)N(C)C)c2)c2ccccc2c1=O	–	–	–	–
CCOc1ncccc1C(=O)Nc1ccc(OC)c(S(=O)(=O)N2CCCCC2)c1	–	–	–	–
O=C(C1=C[C@H](C2CC2)C[C@H](OCCCCO)O1)N1CCOCC1	–	–	–	–
COc1cc(/C=C/C(=O)Nc2nnc(C(C)(C)C)s2)cc(OC)c1OC	31	–	–	–
O=C1C2=C(Nc3ccccc3SC2c2ccco2)c2ccccc21 (centres undefined)	–	–	99	–
O=c1c2ccccc2nc2n1C(CBr)CN2 (centres undefined)	·	–	·	·
COc1ccc(Cn2c(C3CC3)nc3ccc(NC(C)=O)cc3c2=O)cc1	–	–	–	–
O=C(CN1CCN(c2ccccc2)CC1)Nc1ccccc1C(F)(F)F	–	95	–	–
CC1CN(C(=O)c2ccc(COc3ccccc3Br)o2)CC(C)O1 (centres undefined)	–	–	–	–
COc1ccc(N2CCN(C(c3cccs3)c3nnnn3C3CCCC3)CC2)cc1 (centres undefined)	–	–	–	–
Cc1cc(-n2c(C)cc(C(=O)CSc3ncnc4ccccc34)c2C)no1	–	70.1	–	–
O=C(/C=C/c1cn(-c2ccccc2)nc1-c1cccnc1)c1ccco1	–	–	100	–
SMILES	Arbovirus inh	CHOP inh	L major viab	WT yeast gro inh
CC(=O)N1/C(=C/c2ccc(N(C)C)cc2)C(=O)c2ccccc21	–	–	100.3	62.6
Cc1ccc(CC(=O)NCc2cccnc2)cc1	–	–	–	–
C(=C\c1ccccc1)/CN1CCN(Cc2nc(Cc3ccccc3)no2)CC1	–	–	80	–
CCOC(=O)Cn1cc(C#N)c2cccc(CC)c21	–	–	–	–
COc1ccc(Cn2c(SCc3ccc(C)cc3)nc3cc(OC)c(OC)cc3c2=N)cc1Cl	–	71.7	100.4	–
Cc1ccc(NC(=O)CNc2ccc(OC(C)C)cc2)c(C)c1	–	–	–	–
O=C(Nc1cnn(Cc2ccc(F)cc2)c1)C(c1ccccc1)c1ccccc1	–	–	51	–
COC(=O)c1[nH]c2ccc(Br)cc2c1NC(=O)C(C)N1CCN(C2CCCCC2)CC1 (centres undefined)	–	–	100	–
CCOC(=O)CCN(Cc1cccs1)S(=O)(=O)c1ccc(Cl)cc1	–	–	97	–
Cc1ccc(Nc2cc(C)c3ccc(O)cc3n2)cc1C	·	78.8	·	·
CCOc1ccc(-c2ccc(/C=C3/C(=N)N4C(C)=CSC4=NC3=O)o2)c([N+](=O)[O-])c1	–	88	–	–
Cc1ccc(NC(=O)c2ccccc2OCC(=O)Nc2cccc(Cl)c2C)nc1	–	–	–	–
Cc1[nH]c2ccccc2c1C(=O)CSc1nc2ncc(Cl)cc2[nH]1	–	86	–	–
COc1ccc(CCNC(=O)CCn2c(SCC(=O)N3CCCC3)nc3ccccc3c2=O)cc1OC	·	–	·	·
CS(=O)(=O)N1CCN(c2ccc(NC(=O)c3ccccc3)cc2)CC1	–	–	–	–
CCCCc1c(C)nc(N2CCCC2)[nH]c1=O	·	–	·	·
